Test systems include NDR2; NEK10; NEK11; NEK1; NEK2; NEK3; NEK4; NEK5; NEK6; NEK7; NEK9; NLK; PAK1; PAK2; PAK3; PAK4.
Holding throughout (conditions): concentration: 1 μM, replicates: in singlicate; n = 1
The next assay relates to T1, NDR1.
T1 construct: gene STK38

Another assay relates to T2, NIK.
T2 construct: gene MAP3K14

Another assay concerns T3, NIM1.
T3 construct: gene MGC42105

For the next assay, the system named is T4, OSR1.
T4 construct: gene OXSR1
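Also: KINOMEscan kinase panel screen.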

Regarding `Cc1c(Cn2ccn3c(=O)cc(N4CCOCC4)nc23)cccc1C(F)(F)F` [GSK2289044], the “%Inh” value with NDR1 is on record as 31%; in the assay with NDR2 it was 0%; with NEK10, 0%; with NEK11, 0%; with NEK1 it was 0%; with NEK2 it was 8%. For the same molecule, the “%Inh” value turned out to be 0% in the assay with NEK3; 0% in the assay on NEK4; 2% in the assay with NEK5; 0% in the assay on NEK6; 4% in the assay on NEK7; 20% in the assay with NEK9. The “%Inh” value with NIK was 0%; with NIM1, 7%; in the assay with NLK it was 27%; in the assay with OSR1, 8%; with PAK1, 16%; with PAK2, 8%. The “%Inh” value was found to be 13% in the assay with PAK3 and 0% in the assay with PAK4.

With `CC(C)(C)c1ccc(C(=O)Nc2cn3cc(Cl)ccc3n2)cc1`, the “%Inh” value came to 99.7% in the assay on NDR1; 0% in the assay on NDR2; 4% with NEK10; 0% with NEK11; 0% in the assay with NEK1; 0% in the assay on NEK2. Further, the “%Inh” value came to 21% in the assay with NEK3; 0% in the assay with NEK4; 0% in the assay on NEK5; 0% with NEK6; 0% with NEK7; 0% in the assay with NEK9. Further, the “%Inh” value with NIK is 0%; in the assay on NIM1, 0%; with NLK, 0%; with OSR1, 0%; in the assay on PAK1, 0%; with PAK2, 14%. For the same molecule, the “%Inh” value with PAK3 and in the assay with PAK4 was 0% each time.

As to `COC(=O)c1c(-c2ccccc2)c2cc(C(=O)O)ccc2c(=O)n1Cc1ccccc1`, the “%Inh” value came to 2% in the assay on NDR1; 0% with NDR2; 9% in the assay on NEK10; 0% in the assay with NEK11; 22% in the assay with NEK1; 0% with NEK2. Also, the “%Inh” value in the assay on NEK3 came out at 31%; in the assay on NEK4, 0%; with NEK5 it was 0%; with NEK6, 0%; in the assay on NEK7 it was 0%; in the assay with NEK9, 0%. Further, the “%Inh” value was 0% in the assay with NIK; 0% in the assay with NIM1; 0% with NLK; 0% in the assay with OSR1; 14% in the assay on PAK1; 22% with PAK2. In addition, the “%Inh” value in the assay with PAK3 and with PAK4 was 0% in each case.

In the case of `CS(=O)(=O)c1ccc(-c2c(-c3ncn[nH]3)sc(N3CCOCC3)c2C#N)cc1`, the “%Inh” value in the assay with NDR1 is recorded as 18%; in the assay with NDR2, 0%; with NEK10, 36%; in the assay on NEK11, 0%; in the assay on NEK1, 4%; with NEK2, 0%. Moreover, the “%Inh” value with NEK3 amounted to 40%; with NEK4 it was 0%; in the assay on NEK5, 7%; in the assay with NEK6, 31%; with NEK7 it was 0%; in the assay with NEK9 it was 0%. Besides, the “%Inh” value in the assay with NIK came out at 0%; in the assay on NIM1, 21%; with NLK it was 0%; in the assay with OSR1 it was 0%; in the assay with PAK1, 2%; in the assay on PAK2, 10%. The “%Inh” value was 6% in the assay with PAK3 and 5% with PAK4.

For `Cc1ccccc1-n1cnc2c(N)ncnc21` [SKF-97510], the “%Inh” value was found to be 0% in the assay on NDR1; 20% with NDR2; 0% with NEK10; 0% in the assay with NEK11; 11% in the assay on NEK1; 0% in the assay on NEK2. Also, the “%Inh” value is 0% in the assay with NEK3; 0% in the assay with NEK4; 9% with NEK5; 0% in the assay with NEK6; 12% in the assay on NEK7; 0% in the assay with NEK9. Besides, the “%Inh” value is given as 0% in the assay on NIK; 0% in the assay on NIM1; 15% with NLK; 0% with OSR1; 15% in the assay with PAK1; 11% in the assay on PAK2. The “%Inh” value in the assay on PAK3 amounted to 25%; in the assay with PAK4, 0%.

On to `O=C(Nc1n[nH]c2nc(-c3nccs3)c(Br)cc12)C1CCCC1` [SB-742609], for which the “%Inh” value is 0% with NDR1; 0% in the assay on NDR2; 15% with NEK10; 0% with NEK11; 0% with NEK1; 0% in the assay on NEK2. Besides, the “%Inh” value in the assay with NEK3 was found to be 14%; in the assay on NEK4, 38%; in the assay on NEK5 it was 0%; with NEK6, 0%; with NEK7 it was 5%; in the assay with NEK9, 0%. Further, the “%Inh” value is reported as 33% in the assay with NIK; 0% in the assay with NIM1; 31% in the assay on NLK; 7% in the assay with OSR1; 16% in the assay with PAK1; 21% in the assay with PAK2. The “%Inh” value turned out to be 17% in the assay with PAK3 and 0% with PAK4.

On to `Cc1ccc(C(=O)Nc2ccc(Nc3ccnc4cc(-c5ccccn5)ccc34)cc2O)cc1.Cl` [GW440146], for which the “%Inh” value with NDR1 worked out at 6%; with NDR2 it was 0%; in the assay on NEK10, 0%; with NEK11 it was 2%; in the assay with NEK1, 0%; in the assay on NEK2 it was 0%. Also, the “%Inh” value with NEK3 was 0%; in the assay on NEK4, 14%; with NEK5, 0%; in the assay with NEK6 it was 0%; in the assay on NEK7 it was 0%; with NEK9, 52%. Also, the “%Inh” value in the assay on NIK is 11%; in the assay with NIM1, 15%; in the assay with NLK it was 22%; with OSR1, 1%; in the assay with PAK1 it was 12%; in the assay with PAK2 it was 15%. In addition, the “%Inh” value came to 14% with PAK3 and 0% in the assay on PAK4.

For `CC(=O)Nc1nc2cnc(Nc3cc(NC(=O)c4cccc(CCC#N)c4)ccc3C)nc2s1`, the “%Inh” value in the assay with NDR1 stood at 0%; in the assay with NDR2, 22%; in the assay on NEK10, 13%; with NEK11, 0%; in the assay on NEK1 it was 0%; in the assay with NEK2 it was 2%. Further, the “%Inh” value is given as 7% with NEK3; 0% with NEK4; 0% in the assay with NEK5; 14% in the assay on NEK6; 6% in the assay on NEK7; 0% with NEK9. Besides, the “%Inh” value with NIK, in the assay on NIM1, in the assay with NLK, with OSR1, in the assay with PAK1 and with PAK2 was 0% throughout. Moreover, the “%Inh” value with PAK3 worked out at 7%; in the assay on PAK4, 5%.

`Cn1ccc2ncnc(Oc3ccc(Nc4nc5ccccc5[nH]4)cc3)c21`: the “%Inh” value in the assay with NDR1 was found to be 0%; in the assay with NDR2, 10%; with NEK10, 0%; with NEK11, 0%; in the assay with NEK1, 0%; in the assay with NEK2, 0%. The “%Inh” value is 0% with NEK3; 99.9% with NEK4; 0% with NEK5; 0% in the assay on NEK6; 0% in the assay with NEK7; 0% in the assay on NEK9. Besides, the “%Inh” value in the assay with NIK came to 0%; with NIM1 it was 0%; in the assay with NLK it was 4%; with OSR1, 0%; in the assay on PAK1, 14%; with PAK2, 0%. Besides, the “%Inh” value with PAK3 and in the assay with PAK4 was 0% each time.

With `Cc1cc(NCC(c2ccccc2)c2ccccc2)nc(NCc2ccc(C(F)(F)F)cc2)n1` [GW497681], the “%Inh” value with NDR1 is listed as 10%; with NDR2, 16%; with NEK10 it was 0%; in the assay with NEK11 it was 0%; with NEK1, 0%; in the assay with NEK2, 0%. Also, the “%Inh” value with NEK3, in the assay with NEK4, in the assay on NEK5, in the assay with NEK6, with NEK7 and in the assay on NEK9 was 0% each time. In addition, the “%Inh” value in the assay with NIK turned out to be 7%; in the assay on NIM1 it was 22%; with NLK it was 0%; in the assay with OSR1, 3%; with PAK1, 0%; in the assay with PAK2, 2%. Further, the “%Inh” value with PAK3 and in the assay on PAK4 was 0% throughout.

For `Cc1cccc(-c2nc(Nc3ccc4[nH]ncc4c3)c3ccccc3n2)n1` [GW857175], the “%Inh” value in the assay on NDR1 was found to be 26%; in the assay with NDR2, 5%; in the assay on NEK10, 54%; in the assay with NEK11, 7%; in the assay with NEK1 it was 0%; with NEK2 it was 4%. For the same molecule, the “%Inh” value in the assay on NEK3 was found to be 18%; with NEK4, 27%; with NEK5, 8%; with NEK6, 3%; in the assay on NEK7, 5%; in the assay on NEK9, 0%. The “%Inh” value in the assay on NIK stood at 11%; in the assay with NIM1, 30%; in the assay on NLK, 1%; in the assay with OSR1, 25%; with PAK1 it was 0%; in the assay on PAK2 it was 2%. The figures for the “%Inh” value in the assay with PAK3 and in the assay with PAK4 were 0% and 6%, respectively.

These data come from article PMC5540273 (PLoS ONE, 2017).
